Test results reported in PubChem BioAssay AID1942 (Johns Hopkins Ion Channel Center, 2009).
Out of some 2,400 compounds screened, about 580 (24%) were called active. A selection follows. A number with no mark means an inactive call.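 Rule for the calls: active = activity change at or above the mean plus 3 SD of buffer wells without dofetilide, per plate; inactive = the rest.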

Each molecule was assayed against Potassium voltage-gated channel subfamily KQT member 2 (Rattus norvegicus) (UniProt O88943) (assay: KCNQ2 potentiation in CHO cells – cell-based, FluxOR thallium flux, counter-screen for hERG block protector project, confirmation (AID 1942;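 note: normalized value minus buffer-control mean plus three SD of buffer wells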)). Conditions: FluxOR thallium flux fluorescence, at 10 µM, hits give high values.
Potassium voltage-gated channel subfamily KQT member 2 (Rattus norvegicus), sequence (O88943 whole entry, looked up): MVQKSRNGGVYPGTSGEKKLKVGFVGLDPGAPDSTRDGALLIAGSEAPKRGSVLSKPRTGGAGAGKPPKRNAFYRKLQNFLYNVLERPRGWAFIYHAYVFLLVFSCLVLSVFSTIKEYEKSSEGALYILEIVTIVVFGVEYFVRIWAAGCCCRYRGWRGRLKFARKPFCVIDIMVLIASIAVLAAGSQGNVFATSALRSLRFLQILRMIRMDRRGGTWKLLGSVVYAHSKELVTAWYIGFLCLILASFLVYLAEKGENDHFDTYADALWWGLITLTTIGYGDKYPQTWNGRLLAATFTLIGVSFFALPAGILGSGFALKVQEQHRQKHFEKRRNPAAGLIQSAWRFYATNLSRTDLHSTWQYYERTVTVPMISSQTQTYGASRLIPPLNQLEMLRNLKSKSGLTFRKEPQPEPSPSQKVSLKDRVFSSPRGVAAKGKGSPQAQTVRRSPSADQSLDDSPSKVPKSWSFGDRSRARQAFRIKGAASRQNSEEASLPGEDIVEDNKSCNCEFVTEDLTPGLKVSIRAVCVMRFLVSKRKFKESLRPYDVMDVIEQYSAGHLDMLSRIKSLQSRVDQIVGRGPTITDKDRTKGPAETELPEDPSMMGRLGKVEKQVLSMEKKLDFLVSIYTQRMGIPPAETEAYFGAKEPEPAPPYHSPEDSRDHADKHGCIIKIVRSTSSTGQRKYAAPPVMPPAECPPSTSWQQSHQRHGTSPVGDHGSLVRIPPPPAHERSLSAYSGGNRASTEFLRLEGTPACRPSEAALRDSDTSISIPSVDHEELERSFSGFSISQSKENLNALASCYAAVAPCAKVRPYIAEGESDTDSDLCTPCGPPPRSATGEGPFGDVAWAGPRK

SMILES	activity change, less the hit threshold
CN(c1cccc(NS(=O)(=O)c2cccc([N+](=O)[O-])c2)c1)S(C)(=O)=O	-9.2%
CC(=O)c1sc(-c2ccc(F)cc2)cc1NS(=O)(=O)c1ccc(C)cc1	-14.9%
CC(=O)c1c(N2CCN(Cc3ccccc3)CC2)[nH]c(-c2ccccc2)nc1=S	22.7% (active)
Cc1ccc(C(C)NC(=S)NC2CCCCC2)cc1C (centres undefined)	46.1% (active)
CSC(=S)N/N=C(\C)c1ccccc1	42.3% (active)
Cc1nn(-c2ccccc2)c(N2CCCC2)c1/C=N/O	-13.5%
CCC(NS(=O)(=O)c1ccc(OC)cc1)C(=O)O (centres undefined)	-16.1%
Cc1cccc(N2CCN(C(=O)C3CCN(S(=O)(=O)c4cccnc4)CC3)CC2)c1C	-14.6%
C/C(=N\NC(N)=S)c1ccncc1	-10.4%
CCCN(CCC)C(=S)NC(=O)c1ccc(-c2ccccc2)cc1	91.4% (active)
COc1ccc(-c2cc(=O)oc3cc(OCC(C)=O)ccc23)cc1	-20.9%
CC(Nc1ccc(F)cc1)=[N+](C)CCNS(=O)(=O)c1ccc(Cl)cc1	-10.9%
O=C(OCc1ccccc1)C1=NNC2C(=O)N(c3ccc(Br)cc3)C(=O)C12 (centres undefined)	-11.1%
Cc1ccc2[nH]c(=O)c(C(c3nnnn3C3CCCC3)N3CCCc4ccccc43)cc2c1 (centres undefined)	13.3% (active)
CSC1=C(C#N)C(CC(C)C)C2=C(CCCC2=O)N1 (centres undefined)	-12.3%
O=C(NC(=S)N1CCc2ccccc21)c1ccco1	0.6% (active)
O=C(NC(=S)Nc1ccccc1Br)c1ccco1	18.2% (active)
COc1ccc(-c2csc(NC(=S)NC(=O)c3ccco3)n2)cc1Br	-3.7%
COc1cccc(OCC(=O)NNC(=O)C(=O)Nc2cccc(C)c2)c1	33.1% (active)
Cc1ccc(-c2csc3nc[nH]c(=S)c23)cc1C	2.5% (active)
C=CCn1c(SCC(=O)Nc2cccc(C)c2)nnc1-c1cnccn1	-26.8%
CCN1C(=O)/C(=C/N2CCc3ccccc32)SC1=S	-17.3%

SMILES	activity change, less the hit threshold
CCCSc1cc(NCCOC(C)=O)c([N+](=O)[O-])c2nonc12	-13.1%
Nc1nc(Br)c2c(F)cccc2c1-c1ccc(Cl)cc1	-21.1%
CC(=O)Nc1ccc2nc(NC(=O)c3ccc([N+](=O)[O-])o3)sc2c1	-16.8%
COc1cc(Cl)c(C)cc1NC(=O)CSc1sc2c(O)cc(=O)[nH]c2c1C#N	-11.4%
Cc1cc(C(=O)NNC2CC(=O)N(c3ccc4ccccc4c3)C2=O)c(C)o1 (centres undefined)	-17.4%
COc1ccc(C(=O)O/N=C(\N)c2ccccn2)cc1[N+](=O)[O-]	-10.2%
Cc1cc(NC(=O)/C(C#N)=C/c2ccco2)n(-c2ccccc2)n1	-20.2%
CCc1ccc(NC(=O)C(=O)NNC(=O)c2cccc(OC)c2)cc1	62.3% (active)
COC(=O)c1ccc(C(=O)NC(=S)Nc2nc3c(s2)CC(C)CC3)cc1 (centres undefined)	-11.7%
Cc1ccc(N2C(=O)c3ccccc3C2(O)c2ncc[nH]2)cc1 (centres undefined)	-19.5%
CSc1ccc(CNc2nc3ccccc3n3cnnc23)cc1	-28.3%
CSc1ccccc1-n1nnnc1SCC(=O)Nc1cc(C)ccc1C	-20.8%
Cc1ccc(C(=O)NC(=S)N(C)Cc2ccccc2)cc1	7.1% (active)
Cc1cccc(Cn2c(O)c(N=NC(=S)Nc3ccccc3F)c3ccccc32)c1	-22.3%
NC(=O)CC1NC(=O)c2ccccc21 (centres undefined)	-13.3%
O=C(COc1ccc(Cl)cc1Cl)Nc1cccnc1	-20.4%
CCN(/N=C/c1ccc(Cl)cc1)c1cc(=O)n(C)c(=O)[nH]1	-19%
COc1cc(C2C(C#N)=C(N)Oc3c2ccc2ccccc32)ccc1OCC(=O)Nc1ccc(C)cc1 (centres undefined)	-15.1%
CC(=O)Nc1ccccc1C(=O)C(=O)Nc1ccc(Cl)cc1	-18.3%
CN(C)NC(=O)C(NC(=O)c1ccc(N)cc1)C12CC3CC(CC(C3)C1)C2 (centres undefined)	-13.9%
COCCN(C(=O)CSc1nnc(C)n1Cc1ccccc1)c1c(N)n(CC(C)C)c(=O)[nH]c1=O	-21.8%
O=C(NC(=S)NCCc1ccc(Cl)cc1)c1ccco1	-7.7%

SMILES	activity change, less the hit threshold
Cc1ccc(Cc2c[nH]c(=S)s2)cc1	52.8% (active)
O=C(N/N=C/c1ccc(Sc2ccccn2)o1)c1cc2ccccc2cc1O	-4.5%
Cc1nc(-c2nc(-c3c(C(=O)NNC(=O)c4ccc(Cl)cc4)noc3C)cs2)cs1	-1.2%
O=C(Nc1nnc(C2=COCCO2)o1)c1ccc(Br)cc1	-2.3%
S=c1nc(-c2ccc(Br)cc2)[nH]c2ccccc12	100% (active)
COc1ccc(NC(=O)C(=O)NNC(=O)c2ccc(Cl)cc2Cl)cc1	-7.7%
Cc1ccc(CNS(=O)(=O)c2cc3c4c(c2)CCN4C(=O)CC3)cc1	-11.7%
CCC(=O)N1c2ccc(C)cc2C2=NNC(=S)NC21O (centres undefined)	-16.9%
C/C(=N\NC(=O)CSc1nc2ccccc2o1)c1ccc(O)cc1	-16.2%
COc1ccc2nc(NC(=S)NC(=O)c3ccco3)sc2c1	27.9% (active)
Cc1nc(NC(=S)NC(=O)COc2ccc(Cl)cc2)ccc1Br	-19.1%
COc1cccc(C=Nc2cc(C)cc(C)c2)c1O	10% (active)
CC12CCC(C(=O)NCc3ccc4c(c3)OCO4)(CC1=O)C2(C)C (centres undefined)	-5.5%
O=C(COc1ccc(S(=O)(=O)NCc2ccccc2)cc1Cl)NCC1CCCO1 (centres undefined)	-14.4%
CC(=O)Nc1ccc(S(=O)(=O)NC2(C(F)(F)F)C(=O)Nc3c2c(=O)[nH]c(=O)n3C)cc1 (centres undefined)	-12.3%
CCCCNC(=O)N1CCCC(C(=O)c2cc(C)c(OC)c(C)c2)C1 (centres undefined)	-22.8%
COC(=O)C1=NN(C(=O)c2cccc(Br)c2)C(O)(c2ccc(Cl)cc2)C1 (centres undefined)	134% (active)
O=C(Nc1ccc(Cl)cc1)Nn1cnnc1	-22.2%
CC1=C(C)CS(=O)N(c2ccc(S(N)(=O)=O)cc2)C1 (centres undefined)	-5.8%
Cc1cccc(NC(=S)NNC(=O)c2csc3c2CCC(C)C3)c1 (centres undefined)	-8.1%
